From PubChem BioAssay (NCATS) come the findings set out here.

SMILES strings stand for the structures. Starred links: 1 amine or outer side, 2 acyl side, 3 side chain; linkers in the order of their positions; H or OH if unused. Positions of bridges follow the written chain, without caps; N, C: chain ends. Non-standard residues stand in square brackets, D forms with d. Residues, ends and D or L forms follow the SMILES beside them. ξ: configuration not given here. *: point of attachment. ΔAla(3-NHCONH2) = NC(=O)NC=C(N)C(=O)O; X1 = NC1=NCCC(C(N[*:1])C(=O)[*:2])N1; ξβ3hOrn = NCCCC(N)CC(=O)*; Dap = NC[CH](N)C(=O)O

The nature of one assay: qHTS profiling of the MIPE4 collection as inhibitors of Plasmodium falciparum (HB3) proliferation (AID 743347).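 Further: plate controls were DMSO vehicle wells for no effect and artemisinin wells for full effect.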 The settings on record: P. falciparum HB3 in erythrocytes, SYBR Green DNA, 72 h; at 0.217 µM (top of the series). The text has this: Plasmodium falciparum is a virulent malarial parasite that kills 1-2 million people worldwide each year. Transmitted by mosquitoes, the sporozoite form of the parasite enters the blood stream to infect hepatocytes, where they become merozoites that infect red blood cells (erythrocytes). Within erythrocytes, merozoites begin a […] cycle of growth and division, after which the parasite is released to infect new red blood cells. Gametocytes, which form within erythrocytes as well, circulate in the bloodstream and are ingested by the mosquito, thereby completing the life cycle. To profile malarial isolates for differential chemical responses and to identify inhibitors of malarial growth, an assay that measures P. falciparum growth and replication within erythrocytes was employed. This assay uses a DNA binding fluorescent dye (SYBR Green) to detect parasite DNA following cell lysis. Because mature erythrocytes lack DNA, only Plasmodium-derived DNA is detected.
The SYBR Green viability assay was adapted from a method described previously (Plouffe et al., 2008). For screening 3 ul culture medium was dispensed into 1536 well black clear bottom plates (Aurora Biotechnologies) using a Multidrop Combi (Thermo Fisher Scientific Inc.), 23 nL compounds in DMSO were added by a pin tool (Kalypsys), and 5 ul of erythrocytes infected with P. falciparum (0.3% parasitemia, 2.5% hematocrit final concentration) were added. The plates were incubated at 37 C in a humidified incubator in 5% CO2 for 72 h, and 2 ul lysis buffer (20 mM Tris HCl, 10 mM EDTA, 0.16% saponin, 1.6% triton X, 10X SYBR Green I supplied as 10,000X […] by Invitrogen) was added to each well. The plates were mixed for 25 sec with gentle shaking and incubated overnight at room temperature in the dark. The following morning, fluorescence intensity at 485(14) nm excitation and 535(25) nm emission wavelengths was measured on an EnVision (Perkin Elmer) plate reader. Plate reads were normalized relative to the control inhibitor (0.29 uM artemisinin) and vehicle (DMSO) wells present on each plate and then corrected by an algorithm using vehicle-only control plates at the beginning and end of the compound plate stack.
Background: qHTS replaces the single test concentration by a dilution series.
`NCCCC(N)CC(=O)NCC1NC(=O)C(CO)NC(=O)C(N)CNC(=O)C(C2CCN=C(N)N2)NC(=O)C(=CNC(N)=O)NC1=O` (stereo not drawn) (H-[Dap]S[Dap](ξβ3hOrn)[ΔAla(3-NHCONH2)][X1]; lactam 1-C; configuration not given here): the growth, % of control came out at 101%.

The same assay, now with this note: P. falciparum HB3 in erythrocytes, SYBR Green DNA, 72 h; at 28.5 µM (top of the series).
In turn, `NCCCC(N)CC(=O)NCC1NC(=O)C(CO)NC(=O)C(N)CNC(=O)C(C2CCN=C(N)N2)NC(=O)C(=CNC(N)=O)NC1=O` (stereo not drawn) (H-[Dap]S[Dap](ξβ3hOrn)[ΔAla(3-NHCONH2)][X1]; lactam 1-C; configuration not given here) registered a growth, % of control of 86.8%.

The same assay, now with this note: P. falciparum HB3 in erythrocytes, SYBR Green DNA, 72 h; at 28.5 µM (top of the series) unless noted.
In the case of `CN(C)[C@@H]1C(=O)C(C(N)=O)=C(O)[C@@]2(O)C(=O)C3=C(O)c4c(O)cccc4[C@@](C)(O)[C@H]3C[C@@H]12`, the growth, % of control amounted to 32.8%. In turn, `CC(COc1ccccc1)N(CCCl)Cc1ccccc1` (stereo not given) returned a growth, % of control of 91.2%. For `Cc1ccnc2c1NC(=O)c1cccnc1N2C1CC1`, the growth, % of control was 600%.

Turning to `N[C@@H](Cc1ccc(N(CCCl)CCCl)cc1)C(=O)O`, the growth, % of control was determined as 57.1%.

As for `Oc1cc(Cl)ccc1Oc1ccc(Cl)cc1Cl`, the growth, % of control was determined as 5.41%. Same read-out and setting: next, `CC1=C2C[C@@H]3[C@@H](CC=C4C[C@@H](O)CC[C@@]43C)[C@@H]2CC[C@]12O[C@H]1C[C@H](C)CN[C@H]1[C@H]2C`: 71.2%. `CN1CCN(C(=O)O[C@H]2c3nccnc3C(=O)N2c2ccc(Cl)cn2)CC1` gave a growth, % of control of 97.2%. On the same count and under the same terms, the same measure for `O=NN(CCCl)C(=O)NC1CCCCC1`: 74.9%; for `Cc1cc(SCc2sc(-c3ccc(C(F)(F)F)c(F)c3)nc2C)ccc1OCC(=O)O`: 87.4%.

With `Nc1nc(F)nc2c1ncn2[C@@H]1O[C@H](CO)[C@@H](O)[C@@H]1O`, the growth, % of control came out at 81.8%. Still for that read-out and setting: next, `C#CCN(C)[C@H](C)Cc1ccccc1`: 95.7%.

As for `CCCC(C)(COC(N)=O)COC(=O)NC(C)C` (stereo not given), the growth, % of control was determined as 100%. Regarding `C[C@@H]1O[C@@H](O[C@H]2C[C@@H](O)[C@]3(CO)[C@H]4[C@H](O)C[C@]5(C)[C@@H](C6=CC(=O)OC6)CC[C@]5(O)[C@@H]4CC[C@]3(O)C2)[C@H](O)[C@H](O)[C@H]1O`, the growth, % of control stood at 101%. Compound `CNC(=O)c1ccc(N2C(=S)N(c3ccc(C#N)c(C(F)(F)F)c3)C(=O)C23CCC3)cc1F` registered a growth, % of control of 69.7%. The same measure, in the same setting: next, `Cn1c(CCCC(=O)O)nc2cc(N(CCCl)CCCl)ccc21`: 104%; `C[C@@H]1[C@@H](C(=O)C[C@H]2O[C@@H]3O[C@]4(C)CC[C@@H]5[C@H](C)CC[C@@H]([C@H]2C)[C@@]35OO4)O[C@@H]2O[C@]3(C)CC[C@H]4[C@H](C)CC[C@@H]1[C@@]24OO3`: 29.5%; `O=C1CC[C@@]2(O)[C@H]3Cc4ccc(O)c5c4[C@@]2(CCN3CC2CC2)[C@H]1O5`: 83.3%. `CCOC(=O)c1ncn2c1CN(C)C(=O)c1cc(F)ccc1-2` yielded a growth, % of control of 94.6%.

`CN(C)CCN(C)CCc1ccc(Cl)c(Cl)c1`: the growth, % of control stood at 72.7%. `OC(Cn1cncn1)(Cn1cncn1)c1ccc(F)cc1F` registered a growth, % of control of 103%.

Regarding `CO[C@]12CC[C@@]3(C[C@@H]1[C@](C)(O)C(C)(C)C)[C@@H]1Cc4ccc(O)c5c4[C@@]3(CCN1CC1CC1)[C@H]2O5`, the growth, % of control was determined as 7.07% [at 57.2 µM]. In turn, `COC[C@@H](NC(C)=O)C(=O)NCc1ccccc1` yielded a growth, % of control of 737%. Still for that read-out and setting: the same measure for `Cc1c(OCC(F)(F)F)ccnc1CS(=O)c1nc2ccccc2[nH]1` (stereo not given): 50.8%.

In turn, `C=C(C)[C@H]1Cc2c(ccc3c2O[C@@H]2COc4cc(OC)c(OC)cc4[C@@H]2C3=O)O1` returned a growth, % of control of 90.3%. The same measure, in the same setting: next, `O=P1(NCCCl)OCCCN1CCCl` (stereo not given): 107%; `O=C(O)C(=O)c1cn(Cc2ccccc2)c2ccc(-c3ccc(OC(F)(F)F)cc3)cc12`: 506%. Compound `O=c1[nH]cc(F)c(=O)[nH]1` returned a growth, % of control of 85.2%.

Take `O=c1[nH]c2ccccc2n1CCCN1CCC(n2c(=O)[nH]c3cc(Cl)ccc32)CC1`: the growth, % of control was 14%. On the same count and under the same terms, next, `CCN(C)C(=O)Oc1cccc([C@H](C)N(C)C)c1`: 82.1%; `CNCC(O)c1ccc(O)cc1` (stereo not given): 53.7%.

In turn, `CC(C)C(=O)Nc1ccc([N+](=O)[O-])c(C(F)(F)F)c1` gave a growth, % of control of 88.5%. `COc1ccc(C(CN(C)C)C2(O)CCCCC2)cc1` (stereo not given) showed a growth, % of control of 60.2%. Turning to `Cc1cccc(C)c1NC(=O)CN1CCCC1=O`, the growth, % of control worked out at 89.5%. The compound `COc1ccc(C(=O)c2c(C)n(CCN3CCOCC3)c3ccccc23)cc1` came in with a growth, % of control of 93.4%. Take `Cc1sc2c(c1C)C(c1ccc(Cl)cc1)=N[C@@H](CC(=O)OC(C)(C)C)c1nnc(C)n1-2`: the growth, % of control came out at 12.7%.

Compound `C[C@@H]1[C@@H](CC(C[C@H]2O[C@@H]3O[C@]4(C)CC[C@@H]5[C@H](C)CC[C@@H]([C@H]2C)[C@@]35OO4)C[S+](=O)([O-])c2ccc(COC(=O)N(C)C)cc2)O[C@@H]2O[C@]3(C)CC[C@H]4[C@H](C)CC[C@@H]1[C@@]24OO3` (stereo not given in full) had a growth, % of control of 20.9%. On the same count and under the same terms, next, `CCn1cc(C(=O)O)c(=O)c2cc(F)c(N3CCNCC3)cc21`: 82.1%. On the same count and under the same terms, the same measure for `Cc1cc2c(s1)Nc1ccccc1N=C2N1CCN(C)CC1`: 101%.
